Holding throughout (test): NCI-60 one-dose screen, 48 h (100 = growth as untreated, 0 = no growth, -100 = all killed)
What all share (conditions): 10 µM unless noted

Assay [1] relates to T-47D breast.
The subject of assay [2] is BT-549 breast.
Assay [3] relates to MDA-MB-435 melanoma.
Assay [4] relates to SW-620 colon.
Assay [5] relates to MCF7 breast.
The test system of assay [6] is HCT-116 colon.
Assay [7] concerns HCC-2998 colon.
Assay [8] relates to KM12 colon.

The panel holds about 83,000 compounds, 20% with a hit somewhere; the sample as a whole holds those more often.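 A percent growth of 40 corresponds to 60% growth inhibition; 0 means no net growth; -100 means all cells died. Active threshold: below 10.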 A number with no mark means an inactive call. Active and inactive are the calls of the source.

We go through 28 molecules from PubChem BioAssay (NCI).

Turning to `COc1c(B(O)O)cccc1-c1nc2ccc3[nH]ncc3c2c2c1CCC2`, the growth is 48% in assay [1]; 60% in assay [2]; 64% in assay [3]; 54.8% in assay [4]; 74.4% in assay [5]; 47.3% in assay [6]. Moreover, the growth in assay [7] was 88.8%; in assay [8], 51.3%.

Consider `CN(C)CCOc1ccc(/C(=C(/CCCl)c2ccccc2)c2ccccc2)cc1`, for which the growth in assay [1] was 25.6%; in assay [2], 46.8%; in assay [3] it was -7.62% (active); in assay [4], 15.8%; in assay [5], 3.24% (active); in assay [6], 6.56% (active). The growth was -41.2% (active) in assay [7] and -47.4% (active) in assay [8].

With `Cc1ccccc1OC(=O)c1cccc(Cl)c1`, the growth in assay [1] is 142%; in assay [2] it was 107%; in assay [3], 113%; in assay [4], 101%; in assay [5], 108%; in assay [6] it was 103%. Also, the growth was 99.8% in assay [7] and 101% in assay [8].

`CCOC(=O)c1nn(C2CCCCO2)c2ccc(NC(=O)Cn3nnc4ccccc43)cc12` (centres undefined): the growth in assay [1] is 85.5%; in assay [2] it was 96%; in assay [3] it was 110%; in assay [4], 105%; in assay [5] it was 99.5%; in assay [6] it was 88.6%. For the same molecule, the growth in assay [7] is 111%; in assay [8], 104%.

With `COC(=O)[C@]12CCC(C)(C)C[C@H]1C1=CC[C@@H]3[C@@]4(C)C/C(=C/c5cccnc5)C(=O)C(C)(C)[C@@H]4CC[C@@]3(C)[C@]1(C)CC2`, the growth was -12% [100 µM] (active) in assay [1]; -45.7% [100 µM] (active) in assay [2]; -51.1% [100 µM] (active) in assay [3]; -43.4% [100 µM] (active) in assay [4]; -65.1% [100 µM] (active) in assay [5]; -29.4% [100 µM] (active) in assay [6]. Also, the results for the growth in assay [7] and in assay [8] were -72.8% [100 µM] (active) and -48.6% [100 µM] (active), respectively.

As to `NC(=S)Cc1ccccc1`, the growth is 101% in assay [1]; 110% in assay [2]; 97.7% in assay [3]; 102% in assay [4]; 91% in assay [5]; 104% in assay [6]. For the same molecule, the growth in assay [7] is 107%; in assay [8], 101%.

`COC(=O)c1cc(O)c2c(c1C(=O)OC)C[C@H]1[C@@H]3CC=C4C[C@@H](O)CC[C@]4(C)[C@H]3CC[C@]21C`: the growth in assay [1] is 36%; in assay [2], 32.3%; in assay [3], 37.6%; in assay [4], 44.9%; in assay [5], 37.2%; in assay [6], 22%. The growth in assay [7] was 41.6%; in assay [8], 36.3%.

Regarding `CCCCN(CCCC)CC(O)c1ccc(OCc2ccccc2)c2ccccc12` (centres undefined), the growth is 87.5% in assay [1]; 111% in assay [2]; 51.2% in assay [3]; 72.6% in assay [4]; 95.7% in assay [5]; 53.5% in assay [6]. Moreover, the growth is 70% in assay [7] and 74.2% in assay [8].

With `O=[N+]([O-])c1cc([N+](=O)[O-])c(C(F)(F)F)cc1NN=C(c1ccc(O)cc1)c1ccc(O)cc1`, the growth in assay [1] was -6.47% (active); in assay [2], 132%; in assay [3], 99.1%; in assay [4], 106%; in assay [5], -10.1% (active); in assay [6] it was -82.4% (active). Also, the growth in assay [7] is -55.5% (active); in assay [8], 84%.

As to `CCCCOC(=O)c1c(C)[nH]c(/C=C2\N=C(c3ccc[nH]3)C=C2OC)c1C`, the growth was -46.1% (active) in assay [1]; 14.9% in assay [2]; -51.1% (active) in assay [3]; 11.6% in assay [4]; -44.2% (active) in assay [5]; -76.1% (active) in assay [6]. In addition, the values for the growth in assay [7] and in assay [8] were -28.1% (active) and -5.76% (active), respectively.

For `O=C(Nc1cccc2ccccc12)c1cc2ccccc2cc1O`, the growth was 14.4% in assay [1]; 11.6% in assay [2]; 0.191% (active) in assay [3]; 16.6% in assay [4]; 8.7% (active) in assay [5]; 7.65% (active) in assay [6]. The growth in assay [7] was 27.7%; in assay [8], 10.2%.

Turning to `COc1cc(-c2cc(-c3ccc(Nc4ncnc5cc(Cl)ccc45)cc3)nc(N3CCCCC3)n2)cc(OC)c1OC`, the growth in assay [1] was 91.3%; in assay [2], 84%; in assay [3] it was 106%; in assay [4], 97.7%; in assay [5] it was 86.6%; in assay [6], 103%. Besides, the growth in assay [7] was 114%; in assay [8] it was 97.8%.

Regarding `COc1cc2c(cc1OCCCCCOc1ccc(-n3c(C)nc4ccccc4c3=O)cc1)N=C[C@@H]1CCCN1C2=O`, the growth is -7.89% (active) in assay [1]; -89.2% (active) in assay [2]; -58.1% (active) in assay [3]; -13.8% (active) in assay [4]; -53.6% (active) in assay [5]; 0.749% (active) in assay [6]. Also, the growth in assay [7] is -61.7% (active); in assay [8], -45.7% (active).

Turning to `Cc1ccc(NC(=O)N[C@@H](Cc2cc(F)cc(F)c2)C(=O)N[C@@H]2C(=O)N3CCC[C@H]3C(=O)N3CCOC[C@H]3C(=O)N[C@@H](C)C(=O)N3C[C@H](C)C[C@H]3C(=O)O[C@H]2C)cc1`, the growth was 27% in assay [1]; 19.6% in assay [2]; 21% in assay [3]; 34.5% in assay [4]; 25% in assay [5]; 12.5% in assay [6]. The growth in assay [7] is 34.5%; in assay [8], 38.9%.

Regarding `Cc1ccc(S(=O)(=O)n2cc(C(=O)C(=O)N3CCCCC3)c3ccccc32)cc1`, the growth is 36.1% in assay [1]; 74.8% in assay [2]; 87.1% in assay [3]; 123% in assay [4]; 85.8% in assay [5]; 65.6% in assay [6]. For the same molecule, the growth in assay [7] is 82.3%; in assay [8], 87.6%.

Turning to `CCCCCn1c(C)cc(/C=C\c2ccc3cc(C)ccc3[n+]2C)c1C`, the growth in assay [1] is -49.1% (active); in assay [2], -29.9% (active); in assay [3] it was -90.2% (active); in assay [4] it was -35.9% (active); in assay [5] it was -18.2% (active); in assay [6] it was -34.4% (active). Besides, the growth in assay [7] is -70.1% (active); in assay [8] it was -72.4% (active).

With `Cc1nn(-c2ccccc2)c(N2CCOCC2)c1-c1nc2ccc([N+](=O)[O-])cc2[nH]1`, the growth in assay [1] was 95.8%; in assay [2], 96.8%; in assay [3] it was 96.1%; in assay [4] it was 116%; in assay [5] it was 96.6%; in assay [6], 97.8%. For the same molecule, the figures for the growth in assay [7] and in assay [8] were 133% and 103%, respectively.

As to `CCOC(=O)c1nn(C2CCCCO2)c2ccc(NC(=O)CN3CCCC3)cc12` (centres undefined), the growth in assay [1] was 102%; in assay [2], 94.3%; in assay [3], 102%; in assay [4], 97.2%; in assay [5], 95.9%; in assay [6], 89.9%. For the same molecule, the growth in assay [7] was 101%; in assay [8] it was 103%.

On to `C#CCNC(=O)CC[C@@H](C)[C@H]1CC[C@H]2[C@@H]3CC[C@@H]4CC(=O)CC[C@]4(C)[C@H]3CC[C@]12C`, for which the growth is 4.15% [100 µM] (active) in assay [1]; -60% [100 µM] (active) in assay [2]; -39.7% [100 µM] (active) in assay [3]; -58.2% [100 µM] (active) in assay [4]; -6.31% [100 µM] (active) in assay [5]; -1.19% [100 µM] (active) in assay [6]. Moreover, the growth is 0.203% [100 µM] (active) in assay [7] and -26.6% [100 µM] (active) in assay [8].

Turning to `CC[C@@H]1NC(=O)[C@@H]2CCCCN2C(=O)[C@@H]2CCCN2C(=O)[C@@H](NC(=O)[C@H](Cc2cc(F)cc(F)c2)NC(=O)Nc2ccc(C3CC3)cc2F)[C@H](C)OC(=O)[C@@H]2C[C@@H](C)CN2C1=O`, the growth was 7.13% (active) in assay [1]; 5.79% (active) in assay [2]; 3.08% (active) in assay [3]; 27% in assay [4]; 13.4% in assay [5]; 4.17% (active) in assay [6]. Moreover, the growth in assay [7] was -14.1% (active); in assay [8], 17%.

`O=C1CN(Cc2ccc(C(=O)NO)cc2)C(=O)[C@@H](Cc2ccccc2)N1`: the growth in assay [1] was 93.2%; in assay [2], 101%; in assay [3], 100%; in assay [4], 102%; in assay [5] it was 96%; in assay [6], 97.2%. The growth in assay [7] was 109%; in assay [8] it was 104%.

Take `O=[N+]([O-])c1ccc(O)c(-c2nc3ccccc3s2)c1`: the growth in assay [1] was 49.7%; in assay [2], 60.7%; in assay [3] it was 71.4%; in assay [4], 87.8%; in assay [5] it was 81%; in assay [6] it was 73%. Further, the growth is 89.7% in assay [7] and 77.2% in assay [8].

With `CSc1nc2c(c(=O)n1C)C1(C(=O)N(Cc3ccccc3)c3ccccc31)c1c(nc(SC)n(C)c1=O)N2`, the growth in assay [1] was 63.7%; in assay [2], 104%; in assay [3], 107%; in assay [4], 94.3%; in assay [5], 82.6%; in assay [6], 93%. For the same molecule, the figures for the growth in assay [7] and in assay [8] were 99.6% and 87.9%, respectively.

As for `CCN(CC)CC(C)Nc1ccc(C)c2sc3ccccc3c(=O)c12` (centres undefined), the growth in assay [1] was 53.6%; in assay [2], 82.3%; in assay [3], 59.1%; in assay [4] it was 55.8%; in assay [5], 32.6%; in assay [6] it was 34.6%. In addition, the growth is 45.9% in assay [7] and 55% in assay [8].

With `Cc1cnc(N)nc1OCC(C)(C)CNC(=O)c1cccc(-c2ccc(S(=O)(=O)Nc3ccc4c(c3)N(C(=O)C3CC3)CCC4)cc2)c1`, the growth is 20% in assay [1]; 78% in assay [2]; 50.4% in assay [3]; 73.9% in assay [4]; 43.6% in assay [5]; 61.3% in assay [6]. Also, the growth is 72.6% in assay [7] and 61.8% in assay [8].

On to `O=S(=O)(NCc1ccccc1)c1ncnc2nc[nH]c12`, for which the growth was 107% in assay [1]; 93.7% in assay [2]; 110% in assay [3]; 103% in assay [4]; 98.1% in assay [5]; 108% in assay [6]. Also, the growth in assay [7] and in assay [8] was 101% throughout.

On to `Cc1ccc(NC(=O)N[C@@H](Cc2cc(F)cc(F)c2)C(=O)N[C@@H]2C(=O)N3CCC[C@H]3C(=O)N3CCCC[C@H]3C(=O)N[C@@H](C)C(=O)N3C[C@H](C)C[C@H]3C(=O)O[C@H]2C)cc1`, for which the growth is 19.7% in assay [1]; 19.6% in assay [2]; 18.5% in assay [3]; 35.6% in assay [4]; 23.1% in assay [5]; 11.2% in assay [6]. Moreover, the values for the growth in assay [7] and in assay [8] were 24.6% and 37.8%, respectively.

For the molecule `O=C(O)c1cc([N+](=O)[O-])ccc1Br`, the growth in assay [1] is 101%; in assay [2], 91.5%; in assay [3], 98.5%; in assay [4] it was 104%; in assay [5] it was 95.8%; in assay [6], 99.5%. Also, the values for the growth in assay [7] and in assay [8] were 104% and 101%, respectively.
